# Source: PubChem (several laboratories)
# Mot1-301 SUMO: SUMOylation pathway inhibition by Mot1-301 growth rescue | growth rescue, % at 18.8 µM | 320,000 tested, 1% active | S. cerevisiae Mot1-301 growth rescue, ATP luminescence, 38.5C; percent above DMSO median, 100 means doubled;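 active = every valid replicate shows activation above 250% relative to neutral control wells; inactive = the rest, any valid replicate at or below 250%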;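 note: OY570 slx delta 5 strain wells were the positive control but not used for scaling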
# tim23-1 inh: inhibits growth of tim23-1 mutant yeast. AID 463212. 330,000 tested, 1.3% active. inhibition, % at 20 µM. S. cerevisiae tim23-1 growth, BacTiter-Glo luminescence, 24 h;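 active = growth inhibition of the mutant yeast at or above 50%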;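 note: temperature-sensitive mutant grown at 25 °C; plate controls were DMSO-treated mutant yeast for no effect and medium wells lacking yeast for full effect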
# PfHsp90 set2: inhibits growth of yeast expressing Plasmodium falciparum Hsp90. S. cerevisiae expressing PfHsp90, BacTiter-Glo ATP, 48 h; yeast lacking PDR1 and PDR3 efflux regulators. inhibition, % at 9.4 µM. 310,000 tested, 0.32% active. AID 504621;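 active = every replicate shows inhibition above about 80%, whatever the replicate mean, limit read from the data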;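 note: 0% = DMSO neutral controls and 100% = 20 µM radicicol positive controls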
# TIM10 inh: growth inhibitors of TIM10 yeast strain; AID 463195; inhibition, % at 10 µM; S. cerevisiae TIM10 strain growth, BacTiter-Glo luminescence, 24 h; 330,000 tested, 1.4% active;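 active = inhibition of 40% or more at the single tested concentration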;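 note: wild-type TIM10 isogenic control strain grown at permissive 25 °C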
# tim10-1 inh: growth inhibitors of tim10-1 mutant yeast | S. cerevisiae tim10-1 ts strain growth, BacTiter-Glo, 24 h | inhibition, % at 20 µM | 330,000 tested, 2.2% active;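 active = inhibition of at least 40%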;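 note: mutant grown at 25 °C; 0% = DMSO wells with yeast and 100% = wells holding no yeast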
# tim10-1 conf: tim10-1 yeast growth inhibition, confirmed; shares compounds with tim10-1 inh; S. cerevisiae tim10-1 ts strain growth, BacTiter-Glo, 24 h; inhibition, % at 20 µM; 7,400 tested, 56% active; AID 463213;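 active = inhibition of yeast growth at or above a set limit in either of two repeat tests at 20 µM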;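 note: tim10-1 mutant grown at permissive 25 °C to find synthetic lethal compounds; 0% = DMSO yeast wells and 100% = medium wells without yeast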
# tim10 confirm: TIM10 yeast growth inhibition, confirmed. shares compounds with TIM10 inh. S. cerevisiae tim10 strain growth, BacTiter-Glo luminescence, 24 h. inhibition, % at 10 µM. 4,600 tested, 63% active;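 active = inhibition of yeast growth at or above a set limit in either of two replicates at 10 µM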;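 note: this counterscreen used the strain with wild-type TIM10; 0% = yeast with DMSO and 100% = medium wells lacking yeast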
# Starred values were filed as active, the others as inactive; ? = inconclusive; . = no result given. Sampled rows, rich in hits. Any-hit rate of the full collection: about 4.4%.
SMILES,Mot1-301 SUMO,tim23-1 inh,PfHsp90 set2,TIM10 inh,tim10-1 inh,tim10-1 conf,tim10 confirm
O=C(COC(=O)c1ccc([N+](=O)[O-])s1)NC(=O)NCc1ccccc1,-2,-50,2,70*,70*,52*,71*
COc1ccc(-n2cccc2C=O)cc1OC,12,5,11,5,7,.,.
O=C(Nc1cccc(C(F)(F)F)c1)c1ccc(Cn2cc(Br)cn2)o1,-7,45,3,42*,43*,35*,43*
CC(=O)Nc1ccc(S(=O)(=O)N2CCSC2c2ccc(C)cc2)cc1 (centres undefined),-1,32,5,42*,41*,28,34*
C[C@@H](c1ccccc1)N1Cc2ccccc2Oc2cc(Br)ccc2S1(=O)=O,.,33,3,-17,14,.,.
CCOc1ccc2nc(N3CCOCC3)nc(C)c2c1,7,30,-5,10,15,.,.
CCOC(=O)N1CCN(S(=O)(=O)c2ccc3c(c2)CCN3C(=O)C2CC2)CC1,196,29,5,28,37,.,.
O=C(/C=C/c1cccc([N+](=O)[O-])c1)n1cnc2ccccc21,.,47,14,45*,46*,43*,39*
CN(C)/N=C/c1ccc(Sc2ccc([N+](=O)[O-])cc2[N+](=O)[O-])o1,-25,27,15,40*,43*,44*,47*
Cc1ccc(NC(=O)C/C(N)=N/OC(=O)Nc2cccc(Cl)c2)cc1,-9,11,18,40*,36,.,24
CC1(C)OC(=O)C=C[C@]2(C)[C@H]3CC[C@@]4(C)[C@H](C(=O)O)OC(=O)[C@H]5O[C@]54[C@]3(C)C(=O)C[C@@H]12,4,10,-11,1,-16,.,.
CCOC(=O)C1CCN(C(=O)c2cc3cc4cc(OC)ccc4nc3o2)CC1,-3,-8,-24,53*,48*,51*,-5
Nc1c(C(=O)c2ccc(Br)s2)oc2ccccc12,20,31,6,43*,47*,35*,42*
CCOC(=O)Cc1csc(NC(=S)NC(=O)c2ccccc2)n1,3,26,-3,51*,47*,30,35*
COC1=C(c2ccccc2)C(=O)c2ccccc2C1=O,-40,37,?,89*,80*,72*,90*
CC(C)(C)NC(=O)C(c1ccc(O)cc1)N(C(=O)CCC(=O)Nc1ccccn1)c1ccc(F)cc1 (centres undefined),3,3,5,-2,-3,.,.
CC(C)(C)C1=CC(=O)C(=O)C(C(C)(C)C)=C1,8,24,103*,40*,47*,39*,26
c1ccc2c(c1)nc(N1CCOCC1)c1c3ccccc3[nH]c21,11,44,-10,49*,40*,21,61*
CCOC(=O)C(=Cc1ccc(-n2ccnc2)cc1)C(=O)OCC,3,38,-7,64*,73*,74*,69*
CN(C)S(=O)(=O)Oc1cccc(C(=O)Nc2ccc(Cl)c(Cl)c2)c1,30,16,4,49*,57*,44*,65*
Cc1cccc(NC(=O)CCS(=O)(=O)c2cccc3nonc23)c1C,-4,-8,-1,-15,-9,.,.
CCc1ccc([C@H]2C(C(=O)O)=C[C@@H](CC3CCCC3)N2S(=O)(=O)c2ccc(C)cc2)cc1,.,48,-9,28,25,.,.
COc1ccc(CCn2c(C)ccc2C)cc1OC,-5,8,.,-5,18,.,.
Cc1cccc(NC(=O)CSc2nc3ccccc3c(=O)n2C)c1,-25,10,-51,-20,-19,.,.
Cc1cc(Br)ccc1NC(=O)c1ccco1,4,7,-1,-13,-9,.,.
SMILES,Mot1-301 SUMO,tim23-1 inh,PfHsp90 set2,TIM10 inh,tim10-1 inh,tim10-1 conf,tim10 confirm
CC12CN3CC(C)(CN(C1)C3c1cc(Br)ccc1O)C2=O (centres undefined),0,4,4,-6,16,.,.
O=C(Nc1ccc2c(c1)OCO2)C1CCCN(c2nc3ccccc3s2)C1 (centres undefined),1,45,4,45*,48*,36*,38*
O=C(O)c1sccc1Oc1ccc(NS(=O)(=O)c2cccc(F)c2)cc1,-17,7,-5,-12,4,.,.
COc1cc(OC)cc(C(=O)/C=C2\Sc3ccccc3N2C)c1,-4,10,-8,21,20,.,.
CCC(C(=O)NCCc1c[nH]c2ccc(C)cc12)c1ccccc1 (centres undefined),-10,29,12,7,25,.,.
O=C(CN1CCN(c2cccc(Cl)c2)CC1)NC1CCCc2ccccc21 (centres undefined),49,13,2,-4,-1,.,.
O=C(NCC(F)(F)F)c1ccc(S(=O)(=O)Nc2ccccc2N2CCCC2)cc1,0,4,7,-14,3,.,.
COc1ccc2c(c1OC)C(=O)OC2Nc1nc(-c2cc3cc(Br)ccc3oc2=O)cs1 (centres undefined),-24,40,1,58*,49*,61*,71*
COC(=O)c1ccccc1C(=O)N1CCCC(CNC(=O)c2ccc(F)cc2)C1 (centres undefined),1,11,15,-3,13,.,.
Cn1cnc2cc(NC(=O)c3ccc(Cl)cc3)ccc21,7,1,-1,12,-17,.,.
COc1cc(CN2CCC(Cc3ccccc3)CC2)cc([N+](=O)[O-])c1O,17,2,-41,-5,9,.,.
CCOC(=O)N1CCN(S(=O)(=O)c2ccc3c(c2)CCN3C(=O)C2CCC2)CC1,4,-46,13,47*,56*,53*,-20
Cc1cc(N/N=C/c2ccccc2O)nc(-c2ccccc2O)n1,502,32,-45,41*,50*,32*,4
Cc1ccc(NC(=O)NCCSc2ccc(C)cc2)cc1,-14,6,11,-5,-13,.,.
COc1cc(/C=N/N=C/c2c[nH]c(=O)c(C#N)c2Nc2ccccc2)ccc1O,254,-6,.,-6,0,.,.
Cc1cc(C(=O)Nc2ccc(Br)cc2)cs1,11,3,9,2,11,.,.
CC(C)NC(=S)N/N=C1\CCCCC1C1CCCCC1 (centres undefined),-11,47,.,42*,44*,32*,29
CCOC(=O)c1ccc(NC(=O)C2COc3ccccc3O2)cc1 (centres undefined),-3,38,5,-4,22,.,.
CCC1CCCCN1S(=O)(=O)c1ccc(C(=O)N(CCCN(C)C)c2nc3cc4c(cc3s2)OCO4)cc1 (centres undefined),2,35,-9,50*,46*,34*,33*
CCCC(=O)NC(=S)Nc1ccccc1N1CCOCC1,-1,28,19,22,34,.,.
